Screening data as filed in PubChem BioAssay.
Hits are enriched below; roughly 2.1% of the tested compounds scored in any of these assays.
MITF TRPM1 inh = inhibitors of MITF-dependent TRPM1 promoter reporter, primary screen, cell-based, SK-MEL-5, single point, luciferase | SK-MEL-5 TRPM1 promoter luciferase, 24 h | inhibition, % at 12.5 µM | 0.83% of 330,000 active;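 active = mean inhibition across replicates of 60% or more, whatever share of single replicates reaches that level; inconclusive = some that reach 60%, reason not given; inactive = mean inhibition across replicates below 60%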
aSyn 5UTR inh = MLPCN primary screen, SNCA 5' untranslated region; inhibition, % (tested at 7.5 µM); alpha-synuclein 5'UTR reporter, inhibitor activity; 0.82% of 300,000 active; in the data active = inhibition above about 60%; inconclusive = no clear call, values can overlap the other calls;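 note: H4 neuroglioblastoma cells stably carrying SNCA 5'UTR luciferase fusion; 0% = DMSO wells and 100% = positive control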
PAX8 inh HTS = inhibitors of PAX8-driven TPO luciferase reporter, primary screen, RMG-I cells, single concentration; AID 652154, 2013; inhibition, % at 12.6 µM; SteadyGlo, 24 h; 1.2% of 360,000 active;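 active = mean replicate inhibition at least 60% with every replicate also reaching 60%; inconclusive = only one of the two criteria is met; inactive = mean below 60% and not all replicates reaching 60%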;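 note: luciferase light reporting Pax8 driven TPO promoter activity; plate controls were median of neutral control wells for no effect and mitoxantrone controls for full effect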
Shn3 inh set2 = reduction of Shn3 3'UTR firefly luciferase signal, primary screen, Schnurri-3 inhibitor project, cell-based, Clone20 osteoblasts, set 2. 0.52% of 360,000 active. Clone20 osteoblast Shn3 3'UTR firefly luciferase, 24 h. AID 588674, 2011. inhibition, % at 12.5 µM;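 active = mean inhibition of at least 75% with every replicate also reaching 75%; inconclusive = mean inhibition at least 75% but some replicate below; inactive = mean inhibition below 75%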;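 note: 0% = median of neutral control wells and 100% = pilot-screen positive control compound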
LMP1 NFkB inh = EBV LMP1-driven NF-kappaB luciferase reporter inhibitors, primary screen, cell-based, luminescence, single point | LMP1-induced NF-kappaB luciferase reporter cells | inhibition, % at 12.5 µM | 0.69% of 350,000 active | AID 504558, 2011; in the data active = inhibition above about 41%; inconclusive = no clear call, values can overlap the other calls;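 note: 0% = neutral control wells and 100% = reference inhibitor control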
* hit, by the source's call; i = inactive; ? = inconclusive; . = no result shown; ! = a repeat was not active.

SMILES	MITF TRPM1 inh	aSyn 5UTR inh	PAX8 inh HTS	Shn3 inh set2	LMP1 NFkB inh
COc1cc(NS(=O)(=O)c2ccc(N/C=C(\C#N)c3nc4cc(Cl)ccc4o3)cc2)nc(OC)n1	77*	31	.	8	-50
N/C(=N\OC(=O)c1cc([N+](=O)[O-])ccc1Cl)c1cccnc1	-3	88*	3	17	4
COc1ccc(/C(CC2OC(=O)c3ccccc32)=N\NC(N)=O)cc1 (stereo not drawn)	4	6	-11	-36	65*
C[C@@H]1CCCCO[C@H](CN(C)Cc2ccc(C(F)(F)F)cc2)[C@@H](C)CN([C@H](C)CO)C(=O)c2cc(NS(=O)(=O)c3ccc(Cl)cc3)ccc2O1	.	.	-14	.	.
CCc1c(C)[nH]n(-c2nc(-c3ccccc3)cs2)c1=O	-15	-21	-40	-18	9
COc1cc(OC)cc(C(=O)N2CCN(Cc3ccccc3C(F)(F)F)CC2)c1	-11	7	.	12	2
C[C@@H]1CN([C@@H](C)CO)C(=O)c2cccc(NC(=O)c3ccncc3)c2O[C@@H]1CN(C)S(=O)(=O)c1cccs1	.	.	98*	.	.
CCN(CC)C(=O)C1CCCN(c2ccc([N+](=O)[O-])cc2/C=N/NC(=O)c2cccc(Br)c2)C1 (stereo not drawn)	8	19	.	42	15
Cc1cccc(S(=O)(=O)N2CC[C@@H]3[C@H](CO)N(C)c4ccc(C#Cc5ccc(F)cc5)cc4[C@@H]32)c1	.	.	91*	.	.
C=CCOc1cccc(C(=O)N2CCC(CCC(=O)NC3CC3)CC2)c1	-7	0	-14	-55	0
Cc1cccc(Cn2nc(-n3cccc3)c3c(C)cc(C)nc32)c1	10	22	-19	-13	47*
C[C@H](CO)N1C[C@H](C)[C@@H](CN(C)Cc2ccccc2)Oc2ccc(NS(=O)(=O)c3ccc(F)cc3)cc2CC1=O	.	.	6	.	.
O=C(CC(C(=O)N1CCc2ccccc21)n1ccnc1)NCC1CCCO1 (stereo not drawn)	21	8	.	-17	-3
CCCOc1ccc2[nH]c(C(=O)N/N=C/c3cc(OC)c(OC)c(OC)c3)cc2c1	-22	-26	91*	-16	-38
CC(C)(C)Nc1nc(N2CCCC2)nc(N2CCCC2)n1	5	68*	.	71	-39
C=C(C)c1cccc(C(C)(C)NC(=O)NCCCn2ccnc2)c1	3	-31	.	5	-3
CCn1cc(CN(C)S(=O)(=O)c2ccc3ccccc3c2)c(C)n1	19	-2	16	90*	23
Cc1cc(NC(=O)CSc2nnc(-c3ccco3)n2C)no1	-5	.	10	-2	71*
Cc1[nH]n(-c2nc(-c3ccc(Cl)cc3)cs2)c(=O)c1N=Nc1ccc(O)cc1	39	-118	-4	90*	-42
CSc1nc(N(C)NC(=O)c2ccc(F)cc2)c2ccccc2n1	22	77*	.	7	14
O=C(C[C@@H]1CC[C@@H]2[C@H](COC[C@@H](O)CN2C(=O)Nc2ccc(C(F)(F)F)cc2)O1)NC1Cc2ccccc2C1	.	.	88*	.	.
CC(C)N(Cc1ccccc1)C(=O)CN1C(=O)NC2(CCCCCC2)C1=O	3	.	4	47	-10
COc1cc2c(cc1OC)CN(CCOc1ccc(Br)cc1)CC2	12	-1	8	7	4
Nc1ccc(Oc2ccccc2-c2ccccc2)cc1	66*	104*	23	.	29
C[C@H]1CCCCO[C@@H](CN(C)Cc2ccc3c(c2)OCO3)[C@@H](C)CN([C@@H](C)CO)C(=O)c2cc(NC(=O)Nc3ccc(C(F)(F)F)cc3)ccc2O1	.	.	-18	.	.
SMILES	MITF TRPM1 inh	aSyn 5UTR inh	PAX8 inh HTS	Shn3 inh set2	LMP1 NFkB inh
O=C(c1ccc(CSc2nc3ccncc3[nH]2)cc1)N1CCN(c2cccc(Cl)c2)CC1	.	8	14	88*	9
COc1cc(/C=C/C(=O)c2ccc([N+](=O)[O-])o2)ccc1O	85*	67*	59	97*	-21
CC1=C(CO)C(=O)OC([C@@H](C)C2CC[C@H]3C4C[C@H]5O[C@]56[C@@H](O)C=CC(=O)[C@]6(C)C4CC[C@]23C)C1 (stereo partly drawn)	106*	-91	.	98*	83*
N#CC(C#N)=C1C=CC=CN1/C(=C\c1ccccc1Cl)C(=O)c1ccccc1	77*	.	9	87*	0
CCc1nc2c(sc3nc4c(cc32)COC(C)(C)C4)c(=O)n1Cc1ccccc1	-6	3	.	47	-8
COc1ccc(NC(=O)/C(C#N)=C/c2ccc3c(c2)n(C)c(=O)n3C)cc1	8	12	14	9	6
Cc1ccc(C)c(S(=O)(=O)N2CCCCC2CCNC(=O)C(=O)NC2CCCC2)c1 (stereo not drawn)	10	1	16	31	4
C=CC(C)(C)c1c2occc2c(O)c2ccc(=O)oc12	.	.	.	-5	4
COc1ccc(CCn2c(C)ccc2C)cc1OC	.	0	.	.	.
Cc1ccc(CS/C(Nc2ccccc2C)=C(\C#N)C(=O)NCc2ccco2)c(C)c1	-5	3	.	27	-1
CCCN1C(=O)c2ccccc2NC1c1cc(OC)c(OC)c(OC)c1 (stereo not drawn)	0	34	1	-2	4
COc1ccc(NC(=O)c2cccc3c(Br)cccc23)cc1	-8	-15	-10	-1	-16
Cc1ccc(-n2cc(C(=O)c3ccccc3O)cn2)cc1	-17	14	-12	-7	78*
Cc1cccc(N=C2NN=C(c3ccc4c(c3)OCCO4)CS2)c1	-43	-140	.	-47	-23
Cc1cccc(NC(=O)CNC(=O)Cn2ncc(Cl)c(Cl)c2=O)c1C	85*	.	.	46	-57
Cn1c(CCN2CCCC2)nc2cc(NS(=O)(=O)c3ccc(F)cc3)ccc21	.	.	84*	2	-5
O=C(CCS(=O)(=O)c1ccc(Br)s1)NCc1ccc2c(c1)OCO2	-15	21	.	12	-8
CC(C)n1c(SCC(=O)Nc2ccc(F)cc2)nnc1C1CC1	1	-9	.	-12	0
C[C@H]1CN([C@@H](C)CO)C(=O)c2cc(NC(=O)C3CCCCC3)ccc2O[C@H]1CN(C)S(C)(=O)=O	.	.	-6	.	.
OCC1OC(n2nc3ccccc3n2)C(O)C(O)C1O (stereo not drawn)	-3	27	.	8	-3
COc1ccc(OC)c2sc(N(CCN(C)C)C(=O)/C=C/c3cccs3)nc12	67*	?	79*	?	3
COc1cccc(S(=O)(=O)N[C@@H]2CC[C@@H](CCn3cc(-c4ccccc4)nn3)O[C@@H]2CO)c1	.	.	9	.	.
CCOC(=O)c1ccc(NC2=CC(=O)C(=O)c3ccccc32)cc1	75*	-14	.	31	-17
C[C@@H]1CN([C@H](C)CO)S(=O)(=O)c2ccc(/C=C/c3ccccc3)cc2O[C@@H]1CN(C)C(=O)Nc1cc(F)ccc1F	.	.	43	.	.
C[C@H](CO)N1C[C@H](C)[C@@H](CN(C)Cc2ccc(Oc3ccccc3)cc2)Oc2ccc(NC(=O)Cc3cn(C)c4ccccc34)cc2CC1=O	.	.	65*	.	.
COc1cc(OC)c(OC)cc1/C=C1\CC(C)C/C(=C\c2cc(OC)c(OC)cc2OC)C1=O (stereo not drawn)	51	-20	74*	94*	19
